Measured values: PubChem BioAssay (NCATS)
Where “and” joins values, the source holds several entries; their conditions need not be identical. Equal entries are not always repeated. Results filed as inconclusive are left out. Calls of active or inactive are those of the source. Calls come from the whole dose curve; as a rule, active = well fitted curve in the direction sought with a large enough effect; inconclusive = small, poorly fitted or top-dose-only effect, or another doubt; inactive = no such curve, though single readings can be large; an effect the other way counts as inactive or inconclusive.

Tests used:
HaCat [1] = experiment: Cytotoxic Profiling of Annotated Libraries Using Quantitative High-Throughput Screening (AID 1296008); settings: Five cell lines viability, CellTiter-Glo ATP luminescence, 48-72 h; max response: stronger effect = lower value; note: nearly all actives have a fitted effect of over 60% in size
Summary of the method: (§1)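 Cytotoxicity was measured as CellTiter-Glo ATP luminescence, read after 10 min at room temperature. Compound treatment of the cells lasted 48 or 72 hr at 37 degrees Celsius in a qHTS format.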

KB-3-1 = experiment: as above; settings: Five cell lines viability, CellTiter-Glo ATP luminescence, 48-72 h; max response: stronger effect = lower value
Summary of the method: as §1

HACAT [2] = experiment: qHTS assay to identify novel small-molecules to repurpose for Merkel cell carcinoma treatment (AID 1296009); settings: MCC and control cell lines, CellTiter-Glo viability, 72 h; series mostly up to 44.8 µM; note: nearly all actives have a fitted effect of over 60% in size
Summary of the method: (§2)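 72 hr, 37 degree celsius; NPC 8-pt / MIPE 11-pt dose response; compound pinned in DMSO; CellTiter-Glo, 10 min RT, luminescence; normalized to no-cell and DMSO controls.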

MCC-13 = experiment: as above; settings: MCC and control cell lines, CellTiter-Glo viability, 72 h; series mostly up to 46 µM
Summary of the method: as §2

MCC-26 = experiment: as above; settings: MCC and control cell lines, CellTiter-Glo viability, 72 h; series mostly up to 46 µM
Summary of the method: as §2

MKL-1 = experiment: as above; settings: MCC and control cell lines, CellTiter-Glo viability, 72 h; series mostly up to 46 µM
Summary of the method: as §2

MKL-2 = experiment: as above; settings: MCC and control cell lines, CellTiter-Glo viability, 72 h; series mostly up to 46 µM
Summary of the method: as §2

UISO = experiment: as above; settings: MCC and control cell lines, CellTiter-Glo viability, 72 h; series mostly up to 46 µM
Summary of the method: as §2

WaGa = experiment: as above; settings: MCC and control cell lines, CellTiter-Glo viability, 72 h; series mostly up to 46 µM
Summary of the method: as §2

NIH3T3 [3] = experiment: Cytotoxic Profiling of Annotated Libraries Using Quantitative High-Throughput Screening (AID 1296008); settings: Five cell lines viability, CellTiter-Glo ATP luminescence, 48-72 h; max response: stronger effect = lower value; note: nearly all actives have a fitted effect of over 60% in size
Summary of the method: as §1

HEK293 = experiment: as above; settings: Five cell lines viability, CellTiter-Glo ATP luminescence, 48-72 h; max response: stronger effect = lower value
Summary of the method: as §1

HeLa = experiment: Primary qHTS to identify gynecologic anti-cancer compounds using libraries of approved drugs and bioactive compounds (AID 1345084); settings: Gynecologic cancer cell panel viability, ATPlite luminescence, 48 h; series mostly up to 57.5 µM; note: nearly all actives have a fitted effect of over 55% in size
Summary of the method: (§3)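 Cell viability after 48 h drug treatment, ATPlite luminescence readout; five doses.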

JEG-3 = experiment: as above; settings: Gynecologic cancer cell panel viability, ATPlite luminescence, 48 h; series mostly up to 57.5 µM
Summary of the method: as §3

CASKI = experiment: as above; settings: Gynecologic cancer cell panel viability, ATPlite luminescence, 48 h; series mostly up to 57.5 µM
Summary of the method: as §3

Es-2 = experiment: as above; settings: Gynecologic cancer cell panel viability, ATPlite luminescence, 48 h; series mostly up to 57.5 µM
Summary of the method: as §3

Hek293T = experiment: as above; settings: Gynecologic cancer cell panel viability, ATPlite luminescence, 48 h, control line for the selectivity index; series mostly up to 57.5 µM
Summary of the method: as §3

CAOV3 = experiment: as above; settings: Gynecologic cancer cell panel viability, ATPlite luminescence, 48 h; series mostly up to 57.5 µM
Summary of the method: as §3

C33A = experiment: as above; settings: Gynecologic cancer cell panel viability, ATPlite luminescence, 48 h; series mostly up to 57.5 µM
Summary of the method: as §3

NIH3T3 [4] = experiment: qHTS assay to identify novel small-molecules to repurpose for Merkel cell carcinoma treatment (AID 1296009); settings: MCC and control cell lines, CellTiter-Glo viability, 72 h; at 44.8 µM (top of the series) unless noted; note: nearly all actives have a fitted effect of over 60% in size
Summary of the method: as §2
% is set by controls: 0 for no effect and ±100 for the full control effect; potency is the fitted concentration of half-maximal effect.

C=C1C(=CC=C2CCCC3(C)[C@@H]([C@H](C)C=CC=CC(O)(CC)CC)CC[C@@H]23)C[C@@H](O)C[C@@H]1O (some centres undefined)
active: Potency (MKL-2) 14.8 µM | Potency (WaGa) 11.8 µM
inactive: outcome (HaCat [1]) | outcome (KB-3-1) | Potency (HACAT [2]) | Potency (MCC-13) | Potency (MCC-26) | Potency (MKL-1) | Potency (UISO)

CC[C@H](CO)Nc1nc(NCc2ccccc2)c2ncn(C(C)C)c2n1
inactive: max response (NIH3T3 [3]) -26.8% | Potency (MCC-13) | Potency (MCC-26) | Potency (MKL-1) | Potency (MKL-2) | Potency (WaGa)

O=c1[nH]c(=O)n(C2CCCO2)cc1F (centres undefined)
inactive: max response (HEK293) -0.0583% | outcome (KB-3-1) | Potency (MCC-13) | Potency (MCC-26) | Potency (MKL-1) | Potency (MKL-2) | Potency (UISO)

O=C(NC1CCNCC1)c1[nH]ncc1NC(=O)c1c(Cl)cccc1Cl
active: Potency (HEK293) 0.264 µM | Potency (NIH3T3 [3]) 13.2 µM | Potency (MKL-1) 0.372 µM | Potency (MKL-2) 0.833 µM | Potency (UISO) 1.32 µM

Nc1nc(Nc2ccc(S(N)(=O)=O)cc2)nn1C(=O)c1c(F)cccc1F
active: Potency (HEK293) 5.9 µM and 2.59 µM | Potency (KB-3-1) 3.26 µM | Potency (NIH3T3 [3]) 10.5 µM and 11.6 µM | Potency (UISO) 13.2 µM | Potency (HeLa) 22.4 µM
inactive: Potency (JEG-3)

Cc1ccc(C(=O)Nc2cccc(C(F)(F)F)c2)cc1-c1ccc2nc(NCCN3CCOCC3)ncc2c1
active: Potency (HaCat [1]) 6.51 µM | Potency (KB-3-1) 16.6 µM | Potency (NIH3T3 [3]) 10.5 µM and 18.4 µM | Potency (MCC-13) 11.8 µM | Potency (MCC-26) 18.7 µM | Potency (CASKI) 14.1 µM | Potency (Es-2) 11.2 µM | Potency (HeLa) 11.2 µM
inactive: Potency (MKL-2) | Potency (WaGa) | Potency (Hek293T)

CC1(C)CCC(c2ccc(Cl)cc2)=C(CN2CCN(c3ccc(C(=O)NS(=O)(=O)c4ccc(N[C@H](CCN5CCOCC5)CSc5ccccc5)c(S(=O)(=O)C(F)(F)F)c4)cc3)CC2)C1
inactive: max response (KB-3-1) -2.09% | Potency (MCC-13) | Potency (MCC-26) | Potency (UISO) | Potency (Es-2)
active: Potency (MKL-1) 0.418 µM | Potency (MKL-2) 0.264 µM | Potency (WaGa) 0.118 µM | Potency (CAOV3) 12.6 µM | Potency (CASKI) 14.1 µM

CC(C)(C)NC(=O)[C@H]1CN(Cc2cccnc2)CCN1C[C@@H](O)C[C@@H](Cc1ccccc1)C(=O)N[C@H]1c2ccccc2C[C@H]1O
inactive: max response (KB-3-1) -44.5% | Potency (MCC-13) | Potency (MCC-26) | Potency (MKL-1) | Potency (UISO) | Potency (WaGa)

COc1cc2c(NC3CCN(C(C)C)CC3)nc(C3CCCCC3)nc2cc1OCCCN1CCCC1
active: Potency (HEK293) 7.43 µM and 5.8 µM | Potency (MKL-2) 6.62 µM | Potency (C33A) 28.2 µM | Potency (CAOV3) 6.31 µM | Potency (CASKI) 20 µM | Potency (JEG-3) 10 µM
inactive: Potency (MCC-13)

Cc1cn2c(-c3cn[nH]c3)cnc2c(Nc2ccc(C(=O)N3CCNCC3)cc2F)n1
active: Potency (HEK293) 16.4 µM
inactive: Potency (MCC-13) | Potency (MKL-1) | Potency (MKL-2) | Potency (WaGa) | Potency (C33A) | Potency (CASKI) | Potency (Es-2) | Potency (Hek293T) | Potency (JEG-3)

Nc1ccc(S(=O)(=O)Nc2ncccn2)cc1
inactive: Potency (HACAT [2]) | Potency (MCC-13) | Potency (MKL-1) | Potency (MKL-2) | outcome (NIH3T3 [4]) | Potency (UISO) | Potency (WaGa)

Nc1ccc(C(=O)c2cc3c(ccc4ccccc43)[nH]2)cc1
active: Potency (HEK293) 2.96 µM | Potency (KB-3-1) 4.18 µM | Potency (WaGa) 8.33 µM

CCN(CC)CCCCNc1ncc2cc(-c3cc(OC)cc(OC)c3)c(NC(=O)NC(C)(C)C)nc2n1
active: Potency (HEK293) 4.18 µM
inactive: max response (KB-3-1) -22.2% | Potency (MCC-13) | Potency (MCC-26) | Potency (MKL-1) | Potency (MKL-2) | Potency (WaGa)

CC(C)(O)CCc1ccc(OCc2cc(-c3cccc(OC(F)F)c3)c3ncccc3c2)cc1
inactive: outcome (HaCat [1]) | max response (NIH3T3 [3]) 4.85% | Potency (HACAT [2]) | Potency (MCC-13) | Potency (MCC-26) | Potency (MKL-1) | Potency (MKL-2) | Potency (UISO) | Potency (WaGa) | Potency (C33A) | Potency (CAOV3) | Potency (CASKI) | Potency (Es-2) | Potency (HeLa) | Potency (Hek293T)

Cc1cc(C(=O)N2CCN(c3cccc(Cl)c3)CC2)n(-c2ccccc2)n1
active: Potency (HEK293) 526 nM and 1.46 µM | Potency (KB-3-1) 833 nM and 1.64 µM | Potency (UISO) 1.66 µM | Potency (Es-2) 11.2 µM | Potency (HeLa) 8.91 µM

COc1cc(C(=O)NS(=O)(=O)c2ccccc2C)ccc1Cc1cn(C)c2ccc(NC(=O)OC3CCCC3)cc12
inactive: max response (KB-3-1) -2.66% | Potency (MKL-1) | Potency (WaGa) | Potency (C33A) | Potency (CASKI) | Potency (Es-2) | Potency (HeLa) | Potency (Hek293T) | Potency (JEG-3)
active: Potency (UISO) 20.9 µM
